Assay results reported in ChEMBL document CHEMBL3988442, “University of Dundee, Small-Polar-MMV Screening Library” (2021).

biological target: Shiga toxin 2 (Escherichia coli O157:H7) (UniProt P09385+P09386); test: E. coli 0.157:H7 Shiga Toxin SOP - stx2 screening assay; type: functional; design: scale not given: direction of the effect not stated beside the values; conditions: 30 µM

Row | SMILES | Percent Effect [%]
1 | CC(=O)N1CCOC2(CCN(C(=O)c3cnoc3C)CC2)C1 | 4.56
2 | Cc1ccccc1-n1ncc(C(=O)N2CCCC2c2cnn(C)c2)c1C (stereo not given) | 10.1
3 | COCC1CCN(C(=O)c2cccc(S(=O)(=O)NC3CCCC3)c2)C1 (stereo not given) | -4.97
4 | CCN(Cc1ccc2c(c1)OCO2)C(=O)CCc1c(C)nc(C)[nH]c1=O | 29.9
5 | CN(CCN1CCOCC1)C(=O)CCc1cccc(Cl)c1 | -13.5
6 | CN(C)C(=O)N1CCN(Cc2nnc(C(C)(C)C)o2)CC1 | 3.28
7 | O=C(Cc1ccsc1)N1CCCC(c2n[nH]c3nccnc23)C1 (stereo not given) | 6.36
8 | COCCCNC(=O)CN(C)C(=O)c1cc(C)ccc1N(C)C(C)C | 4.69
9 | CN1CC(=O)N(c2cccnc2)CC12CCN(C(=O)c1cccnc1)C2 (stereo not given) | -12
10 | CCN1CCOC(CNCc2ccccc2OCc2ccccn2)C1 (stereo not given) | 23.9
11 | CCn1c(C)nnc1CN(C)C1CCN(CCn2cccn2)C1 (stereo not given) | 12.1
12 | CC(NCC1=Cc2cc(Cl)ccc2OC1)c1nnc2n1CCCC2 (stereo not given) | -9.58
13 | CN(Cc1ccco1)[C@@H]1CN(Cc2ccc(F)cc2)C[C@@H]2CCCO[C@@H]21 | 7.23
14 | N#Cc1ccc(S(=O)(=O)NC(=O)C2CC2)c(C(F)(F)F)c1 | 9.71
15 | Cn1ccnc1CNC(=O)N(CCCO)C1CCCc2ccccc21 (stereo not given) | 1.57
16 | CCn1cc2c(n1)CN(Cc1nccs1)CC2COCC1CC1 (stereo not given) | -5.95
17 | COCC(=O)N1CCC(c2cc(C(F)(F)F)n3ccnc3n2)CC1 | -10.9
18 | Cc1ccc(CN2C[C@@H]3COC[C@@H](NS(C)(=O)=O)[C@@H]3C2)o1 | -1.23
19 | O=c1[nH]c2nc(N3CCSCC3)ncc2c(=O)n1-c1cccc(F)c1 | -14.3
20 | Cc1ccc(CN2CCc3ncc(CNS(C)(=O)=O)n3CC2)o1 | -24.4

Row | SMILES | Percent Effect [%]
21 | CC(C)c1cc(C(=O)N(C)Cc2cccc3ncccc23)n(C)n1 | -15
22 | Cc1nc(C)n(CC2CCCN2Cc2cn3ccsc3n2)n1 (stereo not given) | -76
23 | CC(C)(C)c1cn2nc(N3CCOC(Cn4cncn4)C3)sc2n1 (stereo not given) | -8.88
24 | O=C(COc1ccccc1)N1CCC[C@]2(C[C@H](OCC3CC3)CO2)C1 | -10.4
25 | O=C([C@@H]1CC[C@@H]2[C@@H](CCN2Cc2ccoc2)O1)N1CCCC1 | 1.2
26 | Cc1nc(CO[C@@H]2CN(Cc3cnn(C)c3)[C@@H]3COC[C@@H]32)cs1 | -3.46
27 | CC1=NN(c2ccc(C(=O)N3CCCC(n4ccnc4)C3)cc2)CC1 (stereo not given) | -30.6
28 | CNC(=O)c1cc2c(nc1NCC1CC1)CCN(c1ccncn1)CC2 | -30.7
29 | Cc1cnc(N2CCCC3(CCN(Cc4csc(C)n4)C3=O)C2)nc1 (stereo not given) | -0.084
30 | O=C(c1ccncn1)N1CCO[C@H]2[C@@H](OCc3cccnc3)CC[C@@H]21 | -37.5
31 | O=C(NCCCN1CCc2ccccc2C1)c1cccnc1O | -68.5
32 | CCN1C[C@H]2CCN(C(=O)NC3CCCC3)CC[C@H]2S1(=O)=O | -57.6
33 | COc1cccc(OCC2CCCN(C3CCN(C(C)=O)CC3)C2)c1 (stereo not given) | -0.97
34 | Cc1cnn(CC2CN(c3ncnc4ccsc34)CCO2)c1 (stereo not given) | -0.262
35 | O=C(NCc1ccccn1)NC1CCOc2ccccc21 (stereo not given) | -20.3
36 | CN(C(=O)c1cccc(C(=O)NS(C)(=O)=O)c1)c1ccccc1 | -20.1
37 | Cc1cc(N2CCC(CC(N)=O)CC2)nc(-c2ccncc2)n1 | 0.525
38 | CCc1nc(CN2CCCC(NCc3nc4cccnc4[nH]3)C2)no1 (stereo not given) | -27.7
39 | CN(C)S(=O)(=O)N1CC[C@]2(C[C@H](Oc3cccnc3)CO2)C1 | -27.2
40 | c1ccc2cc(OCCN3CCOC(Cn4cncn4)C3)ccc2c1 (stereo not given) | -29.2
